Test results from the supplement of paper PMC10849652.
The full data set covers some 8,800 targets. This sample favours those with a hit. About 0.5% of all pairs of compound and target were hits.

What was measured:
Experiment in all cases: log2 fold change, soluble protein after heating vs DMSO (PISA); higher = thermal stabilisation; K562 lysate, 10 uM; active = over 0.2 and 3.5 SD of the protein, either way, in both replicates (recomputed)
lapatinib = compound: CS(=O)(=O)CCNCc1ccc(-c2ccc3ncnc(Nc4ccc(OCc5cccc(F)c5)c(Cl)c4)c3c2)o1 [lapatinib]
Outline: (§1)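 K562 pellets were dounce-homogenised in PBS pH 7.4 with 1 mM MgCl2, and the crude extract at 1 mg/mL protein was treated with 10 μM compound for 30 min. Aliquots were heated for 3 min across 48°C-58°C, pooled, and brought to 0.5% NP-40 at 4°C; soluble protein was the supernatant after 21,000xg for 90 min. Soluble protein was quantified by TMTpro 16plex LC-MS/MS with channel sums equalised, and reported as log2 fold change in thermal stability against DMSO controls, with values from duplicates.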

pictilisib = compound: CS(=O)(=O)N1CCN(Cc2cc3nc(-c4cccc5[nH]ncc45)nc(N4CCOCC4)c3s2)CC1 [pictilisib]
Outline: as §1

crizotinib = compound: C[C@@H](Oc1cc(-c2cnn(C3CCNCC3)c2)cnc1N)c1c(Cl)ccc(F)c1Cl [crizotinib]
Outline: as §1

[1] = compound: C[C@H](C1=CC=C(C=C1)C(=O)NC2=C3C=CNC3=NC=C2)N
Outline: as §1

duvelisib = compound: C[C@H](Nc1ncnc2nc[nH]c12)c1cc2cccc(Cl)c2c(=O)n1-c1ccccc1 [duvelisib]
Outline: as §1

gandotinib = compound: Cc1cc(Nc2cc(CN3CCOCC3)c3nc(C)c(Cc4ccc(Cl)cc4F)n3n2)n[nH]1 [gandotinib]
Outline: as §1

tozasertib = compound: Cc1cc(Nc2cc(N3CCN(C)CC3)nc(Sc3ccc(NC(=O)C4CC4)cc3)n2)n[nH]1 [tozasertib]
Outline: as §1

doramapimod = compound: Cc1ccc(-n2nc(C(C)(C)C)cc2NC(=O)Nc2ccc(OCCN3CCOCC3)c3ccccc23)cc1 [doramapimod]
Outline: as §1

bafetinib = compound: Cc1ccc(NC(=O)c2ccc(CN3CC[C@H](N(C)C)C3)c(C(F)(F)F)c2)cc1Nc1nccc(-c2cncnc2)n1 [bafetinib]
Outline: as §1

[2] = compound: Cc1cccc(CC(=O)N2CCc3c2ccc(-c2cn(C)c4ncnc(N)c24)c3F)n1
Outline: as §1

Measured: log2 fold change

GIGYF2 (UniProt Q6Y7W6)
inactive: lapatinib 0.013 | pictilisib 0.057 | crizotinib 0.024 | [1] 0.03 | duvelisib -0.033 | gandotinib 0.05 | tozasertib -0.006 | doramapimod -0.086 | bafetinib -0.043 | [2] -0.009

ECH1 (UniProt Q13011)
inactive: lapatinib -0.035 | pictilisib -0.008 | crizotinib -0.03 | [1] -0.089 | duvelisib 0.016 | gandotinib 0.005 | tozasertib 0.178 | doramapimod -0.008 | bafetinib 0.091 | [2] 0.028

FANCD2 isoform 1 (UniProt Q9BXW9)
active: [2] 0.279
inactive: lapatinib -0.092 | pictilisib -0.037 | crizotinib -0.221 | [1] -0.086 | duvelisib -0.032 | gandotinib 0.132 | tozasertib -0.069 | doramapimod -0.023 | bafetinib -0.079

FXR1 (UniProt P51114)
Chain of UniProt P51114 (P51114 whole entry, looked up): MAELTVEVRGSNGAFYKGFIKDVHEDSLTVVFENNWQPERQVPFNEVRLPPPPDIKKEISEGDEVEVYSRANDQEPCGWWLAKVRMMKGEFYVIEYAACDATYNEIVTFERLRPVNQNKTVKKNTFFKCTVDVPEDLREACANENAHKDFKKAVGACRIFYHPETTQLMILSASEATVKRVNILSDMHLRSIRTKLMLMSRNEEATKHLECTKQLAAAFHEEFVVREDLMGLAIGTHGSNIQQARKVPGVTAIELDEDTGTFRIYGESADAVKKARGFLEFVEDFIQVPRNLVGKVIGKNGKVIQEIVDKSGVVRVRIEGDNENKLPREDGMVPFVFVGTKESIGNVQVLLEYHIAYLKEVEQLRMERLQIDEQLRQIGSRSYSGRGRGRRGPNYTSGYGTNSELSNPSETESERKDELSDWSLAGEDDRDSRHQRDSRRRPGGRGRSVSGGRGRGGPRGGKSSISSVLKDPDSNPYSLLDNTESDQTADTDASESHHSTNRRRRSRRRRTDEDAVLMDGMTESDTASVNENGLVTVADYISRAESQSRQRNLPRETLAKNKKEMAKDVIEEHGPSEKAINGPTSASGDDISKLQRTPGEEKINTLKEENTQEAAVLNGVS
inactive: lapatinib -0.026 | pictilisib -0.052 | crizotinib -0.006 | [1] -0.106 | duvelisib 0.023 | gandotinib -0.02 | tozasertib 0.008 | doramapimod 0.065 | bafetinib -0.03 | [2] 0.05

GGA2 (UniProt Q9UJY4)
inactive: lapatinib -0.024 | pictilisib -0.037 | crizotinib -0.029 | [1] 0.023 | duvelisib -0.002 | gandotinib -0.131 | tozasertib 0.007 | doramapimod -0.024 | bafetinib -0.046 | [2] -0.004

EXOC3 (UniProt O60645)
inactive: lapatinib -0.037 | pictilisib -0.033 | crizotinib -0.133 | [1] 0.016 | duvelisib -0.039 | gandotinib -0.098 | tozasertib 0.019 | doramapimod 0.041 | bafetinib -0.094 | [2] 0.019

EEFSEC (UniProt P57772)
Chain of UniProt P57772 (P57772 whole entry, looked up): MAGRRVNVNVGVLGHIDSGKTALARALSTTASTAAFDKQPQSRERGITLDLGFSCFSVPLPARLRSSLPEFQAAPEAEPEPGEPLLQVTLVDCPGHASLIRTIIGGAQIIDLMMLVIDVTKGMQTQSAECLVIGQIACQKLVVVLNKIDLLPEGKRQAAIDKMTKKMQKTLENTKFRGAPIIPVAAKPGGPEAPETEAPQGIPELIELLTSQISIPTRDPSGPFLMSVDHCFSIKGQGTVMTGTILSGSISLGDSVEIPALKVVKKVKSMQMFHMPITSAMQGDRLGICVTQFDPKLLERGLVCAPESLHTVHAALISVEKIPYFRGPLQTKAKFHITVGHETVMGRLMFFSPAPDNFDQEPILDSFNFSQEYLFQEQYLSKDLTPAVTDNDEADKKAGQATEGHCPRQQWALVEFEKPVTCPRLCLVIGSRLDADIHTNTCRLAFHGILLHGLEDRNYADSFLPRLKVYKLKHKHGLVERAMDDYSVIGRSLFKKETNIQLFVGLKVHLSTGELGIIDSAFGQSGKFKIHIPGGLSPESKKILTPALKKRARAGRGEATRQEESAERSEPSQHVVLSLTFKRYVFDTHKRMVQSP
inactive: lapatinib -0.019 | pictilisib 0.008 | crizotinib -0.042 | [1] -0.043 | duvelisib 0.031 | gandotinib -0.023 | tozasertib 0.024 | doramapimod 0.022 | bafetinib -0.079 | [2] 0.041

EMC7 (UniProt Q9NPA0)
active: [1] -0.353
inactive: lapatinib -0.03 | pictilisib 0.024 | crizotinib 0.012 | duvelisib -0.041 | gandotinib 0.077 | tozasertib 0.02 | doramapimod 0.011 | bafetinib -0.031 | [2] 0.174

FAU (UniProt E9PR30)
inactive: lapatinib -0.018 | pictilisib 0.02 | crizotinib -0.055 | duvelisib 0.047 | gandotinib -0.105 | tozasertib -0.027 | doramapimod 0.071 | bafetinib -0.019 | [2] -0.121
active: [1] 0.293

GABPB1 (UniProt Q06547)
Chain of UniProt Q06547 (Q06547 whole entry, looked up): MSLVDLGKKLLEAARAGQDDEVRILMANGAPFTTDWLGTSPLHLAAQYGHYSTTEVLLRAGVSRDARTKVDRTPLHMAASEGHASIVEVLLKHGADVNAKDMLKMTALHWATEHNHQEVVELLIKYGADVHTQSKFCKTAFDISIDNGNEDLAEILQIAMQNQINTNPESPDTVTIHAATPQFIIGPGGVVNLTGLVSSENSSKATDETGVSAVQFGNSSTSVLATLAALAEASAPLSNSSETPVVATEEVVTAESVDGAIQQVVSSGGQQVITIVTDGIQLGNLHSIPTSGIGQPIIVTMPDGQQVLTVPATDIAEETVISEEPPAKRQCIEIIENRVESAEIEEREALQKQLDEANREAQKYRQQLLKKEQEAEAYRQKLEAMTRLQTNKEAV
inactive: lapatinib -0.042 | pictilisib -0.052 | crizotinib 0.021 | [1] 0.192 | duvelisib 0.018 | gandotinib -0.194 | tozasertib -0.004 | doramapimod 0.026 | bafetinib -0.071 | [2] -0.082

GEMIN2 (UniProt O14893)
inactive: lapatinib -0.025 | pictilisib -0.029 | crizotinib 0.059 | [1] -0.12 | duvelisib 0.075 | gandotinib 0 | tozasertib -0.021 | doramapimod -0.092 | bafetinib -0.053 | [2] 0.139

EIF1 (UniProt P41567)
Chain of UniProt P41567 (P41567 whole entry, looked up): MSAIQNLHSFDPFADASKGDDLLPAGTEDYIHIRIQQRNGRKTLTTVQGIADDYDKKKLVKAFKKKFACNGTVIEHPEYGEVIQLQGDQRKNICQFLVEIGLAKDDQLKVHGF
inactive: lapatinib 0.053 | pictilisib 0.016 | crizotinib 0.002 | [1] -0.051 | duvelisib 0.044 | gandotinib 0.068 | tozasertib -0.008 | doramapimod -0.092 | bafetinib 0.052 | [2] 0.021

ENO1 isoform 2 (UniProt P06733)
active: [1] -0.285
inactive: lapatinib 0.005 | pictilisib -0.012 | crizotinib -0.019 | duvelisib 0.049 | gandotinib 0.153 | tozasertib 0.026 | doramapimod -0.019 | bafetinib 0.07 | [2] 0.222

DYNC1I2 isoform 5 (UniProt Q13409)
Chain of UniProt Q13409 (Q13409 whole entry, looked up): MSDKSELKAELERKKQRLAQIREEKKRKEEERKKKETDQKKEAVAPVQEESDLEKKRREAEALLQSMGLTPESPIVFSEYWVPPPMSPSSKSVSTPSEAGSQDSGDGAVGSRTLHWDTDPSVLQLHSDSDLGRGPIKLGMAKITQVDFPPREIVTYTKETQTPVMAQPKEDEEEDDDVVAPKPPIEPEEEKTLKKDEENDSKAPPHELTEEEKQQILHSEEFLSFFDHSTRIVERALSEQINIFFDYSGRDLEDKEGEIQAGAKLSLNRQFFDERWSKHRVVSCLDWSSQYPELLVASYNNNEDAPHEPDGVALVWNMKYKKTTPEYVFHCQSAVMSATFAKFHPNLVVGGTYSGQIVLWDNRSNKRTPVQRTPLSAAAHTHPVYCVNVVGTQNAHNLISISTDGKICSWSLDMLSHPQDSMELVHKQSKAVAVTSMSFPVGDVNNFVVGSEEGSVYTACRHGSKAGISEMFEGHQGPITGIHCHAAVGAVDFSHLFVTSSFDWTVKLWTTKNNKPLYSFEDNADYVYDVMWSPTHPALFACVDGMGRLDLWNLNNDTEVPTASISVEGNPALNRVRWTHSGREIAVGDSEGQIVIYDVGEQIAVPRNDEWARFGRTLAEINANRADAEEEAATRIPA
inactive: lapatinib -0.003 | pictilisib -0.017 | crizotinib -0.003 | [1] -0.004 | duvelisib -0.002 | gandotinib 0.009 | tozasertib 0.012 | doramapimod 0.006 | bafetinib 0.03 | [2] -0.003

EEF1A1, A0A087WVQ9
inactive: lapatinib 0.028 | pictilisib -0.038 | crizotinib -0.02 | [1] 0.07 | duvelisib -0.021 | gandotinib 0.017 | tozasertib -0.08 | doramapimod -0.069 | bafetinib 0.068 | [2] -0.129

FBXO22 (UniProt Q8NEZ5)
Chain of UniProt Q8NEZ5 (Q8NEZ5 whole entry, looked up): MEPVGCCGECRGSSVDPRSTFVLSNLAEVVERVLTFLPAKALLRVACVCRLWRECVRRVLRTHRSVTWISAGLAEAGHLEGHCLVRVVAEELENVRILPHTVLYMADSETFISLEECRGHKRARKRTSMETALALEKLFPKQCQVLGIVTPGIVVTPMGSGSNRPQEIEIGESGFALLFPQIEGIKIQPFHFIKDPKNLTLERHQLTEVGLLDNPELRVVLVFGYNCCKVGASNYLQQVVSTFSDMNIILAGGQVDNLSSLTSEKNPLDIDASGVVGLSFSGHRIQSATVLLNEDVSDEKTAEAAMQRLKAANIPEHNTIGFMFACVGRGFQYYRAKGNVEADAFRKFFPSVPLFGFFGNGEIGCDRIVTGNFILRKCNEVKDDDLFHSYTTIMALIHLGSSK
inactive: lapatinib -0.035 | pictilisib -0.027 | crizotinib -0.035 | [1] 0.035 | duvelisib -0.012 | gandotinib -0.03 | tozasertib 0 | doramapimod 0.034 | bafetinib -0.049 | [2] -0.039

FREM2 (UniProt Q5SZK8)
inactive: lapatinib -0.077 | pictilisib 0.046 | crizotinib -0.095 | duvelisib 0.06 | gandotinib 0.172 | tozasertib 0.104 | doramapimod 0.07 | bafetinib -0.135 | [2] 0.218
active: [1] -0.318

FYN (UniProt P06241)
inactive: lapatinib 0.007 | pictilisib -0.201 | crizotinib 0.12 | [1] -0.092 | duvelisib -0.019 | tozasertib 0.054 | doramapimod -0.04 | bafetinib 0.198 | [2] -0.057
active: gandotinib 0.422

EXTL2 (UniProt Q9UBQ6)
inactive: lapatinib -0.071 | pictilisib -0.282 | crizotinib 0.032 | [1] -0.138 | duvelisib -0.001 | gandotinib 0.106 | tozasertib 0.028 | doramapimod 0.058 | bafetinib -0.02 | [2] -0.006

ENSA isoform 3 (UniProt O43768)
Chain of UniProt O43768 (O43768 whole entry, looked up): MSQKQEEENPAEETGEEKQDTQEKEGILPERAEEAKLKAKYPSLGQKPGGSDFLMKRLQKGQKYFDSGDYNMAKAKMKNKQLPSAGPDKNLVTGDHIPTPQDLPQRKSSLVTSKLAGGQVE
inactive: lapatinib 0.021 | pictilisib 0.02 | crizotinib 0.058 | [1] 0.103 | duvelisib 0.049 | gandotinib -0.042 | tozasertib -0.027 | doramapimod -0.068 | bafetinib 0.058 | [2] -0.103

GDPD1 (UniProt Q8N9F7)
Chain of UniProt Q8N9F7 (Q8N9F7 whole entry, looked up): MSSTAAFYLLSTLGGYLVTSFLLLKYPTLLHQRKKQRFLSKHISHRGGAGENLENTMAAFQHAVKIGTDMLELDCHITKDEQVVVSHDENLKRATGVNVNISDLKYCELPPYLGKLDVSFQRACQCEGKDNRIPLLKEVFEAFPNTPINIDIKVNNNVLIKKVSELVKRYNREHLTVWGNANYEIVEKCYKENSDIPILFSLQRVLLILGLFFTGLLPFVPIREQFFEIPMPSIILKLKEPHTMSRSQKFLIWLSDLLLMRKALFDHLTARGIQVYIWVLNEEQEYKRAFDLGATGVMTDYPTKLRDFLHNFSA
inactive: lapatinib 0.03 | pictilisib -0.042 | crizotinib -0.157 | [1] 0.001 | duvelisib 0.049 | gandotinib 0.164 | tozasertib -0.029 | doramapimod 0.027 | bafetinib 0.022 | [2] 0.007

EPRS (UniProt P07814)
Chain of UniProt P07814 (P07814 whole entry, looked up): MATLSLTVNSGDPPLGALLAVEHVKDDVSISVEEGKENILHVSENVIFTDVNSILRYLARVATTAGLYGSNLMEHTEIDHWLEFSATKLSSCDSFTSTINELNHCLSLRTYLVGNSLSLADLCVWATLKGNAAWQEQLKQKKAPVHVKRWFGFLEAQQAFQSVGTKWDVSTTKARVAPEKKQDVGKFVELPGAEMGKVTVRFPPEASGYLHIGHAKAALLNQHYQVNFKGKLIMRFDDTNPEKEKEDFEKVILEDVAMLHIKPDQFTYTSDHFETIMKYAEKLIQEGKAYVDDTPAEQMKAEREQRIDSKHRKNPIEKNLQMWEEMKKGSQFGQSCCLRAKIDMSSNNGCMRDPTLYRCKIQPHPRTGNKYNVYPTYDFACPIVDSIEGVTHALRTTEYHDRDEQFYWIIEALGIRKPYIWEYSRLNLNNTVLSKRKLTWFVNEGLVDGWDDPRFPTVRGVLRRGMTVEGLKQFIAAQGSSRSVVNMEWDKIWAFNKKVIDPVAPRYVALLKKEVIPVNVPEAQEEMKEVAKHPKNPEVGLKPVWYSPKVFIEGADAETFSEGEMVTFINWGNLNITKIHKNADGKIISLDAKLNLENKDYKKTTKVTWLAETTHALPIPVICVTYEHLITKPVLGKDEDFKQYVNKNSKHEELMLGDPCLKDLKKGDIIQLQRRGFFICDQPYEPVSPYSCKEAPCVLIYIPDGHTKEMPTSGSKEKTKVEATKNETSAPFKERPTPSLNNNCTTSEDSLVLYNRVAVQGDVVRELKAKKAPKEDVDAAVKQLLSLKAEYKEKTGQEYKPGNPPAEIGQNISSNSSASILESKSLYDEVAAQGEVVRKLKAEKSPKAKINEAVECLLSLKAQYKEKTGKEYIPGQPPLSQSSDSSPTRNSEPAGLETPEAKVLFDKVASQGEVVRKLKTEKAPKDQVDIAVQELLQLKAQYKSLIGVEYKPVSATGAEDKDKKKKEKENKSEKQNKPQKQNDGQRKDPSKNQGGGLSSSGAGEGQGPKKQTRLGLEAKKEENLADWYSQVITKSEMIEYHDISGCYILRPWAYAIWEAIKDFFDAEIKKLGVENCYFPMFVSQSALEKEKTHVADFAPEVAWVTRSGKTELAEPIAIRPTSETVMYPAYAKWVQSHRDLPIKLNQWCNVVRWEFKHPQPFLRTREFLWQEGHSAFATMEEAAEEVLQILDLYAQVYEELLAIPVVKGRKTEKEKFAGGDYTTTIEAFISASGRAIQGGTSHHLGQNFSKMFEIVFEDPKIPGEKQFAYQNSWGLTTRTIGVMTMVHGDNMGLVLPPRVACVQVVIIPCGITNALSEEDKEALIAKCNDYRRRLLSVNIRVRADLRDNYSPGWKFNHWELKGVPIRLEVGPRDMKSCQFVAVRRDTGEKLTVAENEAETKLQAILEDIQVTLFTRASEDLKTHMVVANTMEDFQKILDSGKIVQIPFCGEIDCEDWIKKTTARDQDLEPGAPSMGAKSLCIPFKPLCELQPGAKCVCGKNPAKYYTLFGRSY
inactive: lapatinib -0.005 | pictilisib 0.006 | crizotinib -0.042 | [1] 0.015 | duvelisib 0.031 | gandotinib -0.069 | tozasertib 0.012 | doramapimod 0.02 | bafetinib 0.003 | [2] 0.019

EP300 (UniProt Q09472)
inactive: lapatinib 0.062 | pictilisib -0.078 | crizotinib 0.047 | [1] -0.101 | duvelisib -0.037 | gandotinib -0.047 | tozasertib 0.065 | doramapimod -0.016 | bafetinib 0.044 | [2] 0.089

FOXK1 (UniProt P85037)
inactive: lapatinib 0.006 | pictilisib -0.036 | crizotinib 0.025 | [1] -0.024 | duvelisib -0.043 | gandotinib 0.002 | tozasertib 0.009 | doramapimod 0.035 | bafetinib 0.029 | [2] 0.034

EEF1AKMT4 (UniProt P0DPD7)
Chain of UniProt P0DPD7 (P0DPD7 whole entry, looked up): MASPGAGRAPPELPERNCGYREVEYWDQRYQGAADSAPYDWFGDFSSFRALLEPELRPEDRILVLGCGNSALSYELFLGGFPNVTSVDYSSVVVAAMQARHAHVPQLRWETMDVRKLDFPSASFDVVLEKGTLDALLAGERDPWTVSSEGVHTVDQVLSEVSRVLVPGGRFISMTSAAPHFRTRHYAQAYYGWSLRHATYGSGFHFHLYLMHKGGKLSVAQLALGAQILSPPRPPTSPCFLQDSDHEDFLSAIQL
inactive: lapatinib -0.052 | pictilisib 0.009 | crizotinib -0.012 | [1] -0.046 | duvelisib -0.038 | gandotinib 0.067 | tozasertib -0.072 | doramapimod -0.038 | bafetinib -0.171 | [2] 0.193
